Pf growth 96h = inhibits malaria parasite growth, 96 h; Potency, µM (doses to about 28.7 µM), without a hit: at the highest dose activity change, negative = inhibition, hits mostly inhibitors; hit rate 6.9% among 320,000; P. falciparum luciferase reporter growth, 96 h; note: potency is the fitted concentration of half-maximal effect; % is set by controls: 0 for no effect and ±100 for the full control effect
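P. falciparum expressing integrated firefly luciferase, in erythrocytes at 2% hematocrit, 0.05% parasitemia, incubated with compounds 96 h at 37 C, 5% CO2. Growth inhibition read as loss of luminescence; two-generation exposure targets delayed-death apicoplast inhibitors.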
Shiga toxin inh = Shiga toxin inhibition; Vero cells, Shiga toxin protein synthesis inhibition reporter; inhibition, % at 38.7 µM; hit rate 9.2% among 290,000; AID 2315; in the data active = inhibition mostly above about 28%, no sharp cut-off; inactive = mostly below about 43%; note: 0% is about no effect
HCV inhibitor = inhibitors of hepatitis C virus infection. Potency, µM (highest dose often 41.8 µM), without a hit: at the highest dose activity change, negative = inhibition, most hits filed as inhibitors. Huh7.5.1 HCVcc-Cre infection, luciferase reporter, 44 h. AID 651820. hit rate 3.4% among 340,000; note: potency is the fitted concentration of half-maximal effect; % is set by controls: 0 for no effect and ±100 for the full control effect
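Infectious HCVcc-Cre (~0.5 moi) was added to cells just after compound, with cells seeded 4 h earlier at 1,000 per well. Luciferase activity after 44 h culture reported infection; substrate was incubated 15 min at room temperature before reading.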
Pf growth 48h = inhibits P. falciparum growth in the first generation, 48 h; hit rate 5.9% among 310,000; P. falciparum luciferase growth in erythrocytes, 48 h; AID 504832; Potency, µM (doses to about 28.7 µM), for inactives: at the highest dose activity change, negative = inhibition, hits mostly inhibitors; note: potency is the fitted concentration of half-maximal effect; % is set by controls: 0 for no effect and ±100 for the full control effect
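Firefly luciferase activity from engineered P. falciparum reports growth; inhibitors lower the luminescent signal. Cultures contained 2% hematocrit erythrocytes at 0.1% final parasitemia.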
CHX counter = affects cycloheximide protein synthesis inhibition readout, counter-screen; cell reporter, cycloheximide protein synthesis inhibition counterscreen; max response, %; hit rate 12% among 300,000; AID 2314; in the data active = max response mostly above about 13%, no sharp cut-off; inactive = mostly below about 14%; note: read at 38.3 µM for the half of the compounds with a filed dose; 0% is about no effect
HCMV inh = blocks human cytomegalovirus replication; HFF cells, HCMV-luciferase reporter, 72 h; hits give low values; AID 1259415; activity change, negative = inhibition, % at 57.5 µM; hit rate 4.5% among 410,000; in the data active = activity change below about -60%; inconclusive = no clear call, values can overlap the other calls; inactive = above about -39%; note: % is set by controls: 0 for no effect and ±100 for the full control effect
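Cell-based, HFFs, 1000 cells/well, 16 h 37C; cpds in DMSO + HCMV-luc, MOI 1 PFU/cell; 72 h 37C; OneGlo luminescence after 5 min RT; norm. to buffer vs Salinomycin 10uM.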
* = called active by the depositor; ? = inconclusive; nt = not tested or not shown; + = active, no number; [ ] = remark or other dose. Hits are enriched below; roughly 21% of the tested compounds scored in any of these assays. Unless noted, calls come from the whole dose curve; as a rule, active = well fitted inhibition curve with a large enough effect; inconclusive = small, poorly fitted or top-dose-only effect, or another doubt; inactive = no such curve, though single readings can be large or run the other way.

SMILES	Pf growth 96h	Shiga toxin inh	HCV inhibitor	Pf growth 48h	CHX counter	HCMV inh
CC(C)CCNC(=O)C(=O)Nc1c2c(nn1-c1ccccc1)CS(=O)(=O)C2	nt	nt	nt	nt	nt	-9
COc1ccc(C)cc1NC(=O)CC1COc2ccccc2O1 (stereo not drawn)	13%	1	-8%	-12%	4	-61*
c1ccc(Oc2cccc(OCCCCN3CCCC3)c2)cc1	-82%	8	10µM*	-14%	1	?
CNC(=O)Nc1ccc2nc(C)sc2c1	-3%	18	23%	50%	16*	-29
CCN1C(c2ccccc2)C(C)C(=O)C(C)C1c1ccccc1 (stereo not drawn)	9.3µM*	24	4%	12µM*	4	-29
COc1ccccc1-c1nc(SCC(=O)c2ccc(Cl)cc2)n[nH]1	nt	nt	nt	nt	nt	-11
C[C@H](O)[C@@H]1C(=O)N2CCc3ccc(-c4ccccc4)cc3[C@@H]2C[C@@H]1N(C)C(=O)Nc1cc(Cl)cc(Cl)c1	nt	nt	11µM*	nt	nt	25
CCOC(=O)CSc1ccc2ccccc2n1	14%	19	9%	23%	4	?
CCO[C@@H]1OC(C(=O)O)=C[C@H](c2ccc3c(c2)OCO3)[C@H]1CCCO	42%	8	16%	30%	-2	-4
Cc1ccc(/C=N/NC(=O)c2ccc3ccccc3c2)s1	-6%	47*	-27%	44%	28*	-27
c1coc(-c2nnc(-c3ccc4c(c3)OCO4)o2)c1	145%	52*	nt	nt	22*	92
COc1cccc(-c2cnc3c(NC=O)cc(-c4ccc(O)c(OC)c4)cn23)c1	nt	nt	nt	nt	nt	72
C[C@@H](NC(=O)c1coc(=O)c(Br)c1)c1ccccc1	-21%	26	?	-16%	20*	7
CCCn1c(SCC(=O)Nc2cc(C)on2)n[nH]c1=O	nt	nt	14%	nt	nt	0
Cc1ccc2c(c1)[nH]c1c(N3CCN(Cc4ccc5c(c4)OCO5)CC3)ncnc12	nt	-18	nt	2.9µM*	-3	nt
Cc1cccc(C)c1NC(=O)CN1CCN(CC(=O)NCC2(N3CCCCC3)CCCCC2)CC1	2%	nt	5%	?	nt	-25
CC(C)N1CCc2c(sc(NC(=O)c3ccc(S(=O)(=O)N4CCOCC4)cc3)c2C(N)=O)C1	4.1µM*	17	-2%	?	1	-8
Cc1ccc(-c2nc(-c3ccccc3)no2)cc1	371%	64*	10%	nt	38*	15
CCOC(=O)c1ccccc1NC(=O)c1c(-c2ccccc2)noc1C	nt	nt	nt	nt	nt	-13
COc1ccc(C)cc1S(=O)(=O)N1CCCCCC1	-11%	-8	17%	2.1µM*	1	-39
O=C(N/N=C/c1ccc(O)c2ncccc12)c1cccc(Br)c1	38%	6	3.5µM*	?	16	-99*
CC(C)(C)OC(=O)NCc1ccc(NC(=O)c2nc[nH]c2C(=O)N[C@@H](Cc2ccccc2)C(=O)OC(C)(C)C)cc1	8.3µM*	-4	?	2.3µM*	3	?
Cc1oc(-c2ccc(Cl)cc2)nc1CSCC(=O)NC1CCN(Cc2ccccc2)CC1	15µM*	-4	4µM*	24%	-1	-85*
COc1cccc(OC)c1C(=O)Nc1nc2ccc(S(C)(=O)=O)cc2s1	15%	-14	1%	-2%	-3	9
Cc1nc2ccc(C(=O)Nc3ccccc3Cl)cc2s1	?	118*	2%	16%	50*	99
SMILES	Pf growth 96h	Shiga toxin inh	HCV inhibitor	Pf growth 48h	CHX counter	HCMV inh
O=C(CS(=O)(=O)c1cccc2nsnc12)Nc1cc(F)ccc1F	nt	nt	nt	nt	nt	-18
COc1ccc(S(=O)(=O)Nc2ccccc2C(=O)NC2CC2)cc1NC(C)=O	10%	nt	1%	-7%	nt	31
COc1cc(NC(=O)C(C)C)ccc1NC(=O)c1ccco1	12%	63	-3%	199%	58*	4
CCc1ccc(C(=O)NCc2cnn(C)c2)s1	4%	37*	3%	14%[5.75 µM]	24	7
CCCCCOC(=O)C(C)Sc1n[nH]c(=O)[nH]c1=O (stereo not drawn)	30%	-19	28%	-2%	7	-32
COc1ccc(OCC(NS(=O)(=O)c2ccc(-n3cnnn3)cc2)C(C)C)cc1 (stereo not drawn)	70%	-8	40µM*	?	12	-5
C=CC[C@@H]1/C=C(\C)C[C@H](C)C[C@H](OC)[C@H]2O[C@@](O)(C(=O)C(=O)N3CCCC[C@H]3C(=O)O[C@H](/C(C)=C/[C@@H]3CC[C@@H](O)[C@H](OC)C3)[C@H](C)[C@@H](O)CC1=O)[C@H](C)C[C@@H]2OC	1.5µM*	-6	nt	1.7µM*	-3	nt
O=[N+]([O-])c1ccccc1CCc1ccccc1[N+](=O)[O-]	nt	nt	2%	nt	nt	24
COc1ccc(/C=C/c2nc(N)nc(-c3ccccc3O)n2)cc1OC	?	4	?	-29%	15*	80
NC(Cc1ccccc1)c1csc(Nc2ccccn2)n1 (stereo not drawn)	nt	nt	nt	nt	nt	37
Oc1ccccc1N1CCN(C(c2ccccc2)c2ccccc2)CC1	?	-3	6%	?	4	?
CCn1nc(C)c(CN2CCc3c([nH]c4ccccc34)C2c2ccc(F)c(OC)c2)c1C (stereo not drawn)	?	19	?	2.6µM*	16*	-76*
Cc1cccc(NC(=O)COC(=O)CSc2ccccc2)c1C	-22%	nt	5%	?	nt	-33
COc1ccccc1N1CCN(S(=O)(=O)c2cc(C)sc2C)CC1	4.7µM*	-14	?	nt	-5	4
Cc1ccc2c(c1)N(C(=O)N1CCC(C(=O)NCc3ccccc3C)CC1)CC(C)O2 (stereo not drawn)	nt	nt	nt	nt	nt	-17
CC(=O)c1ccc(NC(=O)c2c(C)nn(-c3ccccc3)c2Cl)cc1	6%	-8	8%	-2%	-3	82
CCOc1ccc(S(=O)(=O)/N=C(/Nc2ccc(OC)cc2)c2ccccc2)cc1	84%	8	-5%	?	13	-25
O=C1C(Nc2ccc(O)cc2)=C/C(=N/S(=O)(=O)c2cccs2)c2ccccc21	0.47µM*	20	3.5µM*	?	21*	-99*
Cc1cccc(OCC(=O)Nc2ccc(N3CCN(C(=O)c4ccco4)CC3)cc2)c1	4%	17	?	9.3µM*	-2	-68*
O=C(CCCN1C(=O)/C(=C/c2ccc(F)cc2)SC1=S)NCCCn1ccnc1	9.3µM*	-5	-3%	?	10	-67*
COc1cccc(-c2nc3ccc([N+](=O)[O-])cc3o2)c1	0%	29*	27%	58%	12	-79*

Screening results: PubChem BioAssay, National Center for Advancing Translational Sciences (NCATS)
